Read-out in assay [1]: Cytochrome P450 (CYP1A1), CYP1A1 (gene 1543)
Description: LTEA_HepaRG_CYP1A1: Life Technologies and Expression Analysis (LTEA) Assay for Cytochrome P450 (CYP1A1) using HepaRG (AID 2283454). As to conditions: mRNA level, 48 h; actives raise or lower the signal. The procedure, abridged:
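Differentiated human HepaRG cells, after 48 h plating, exposed in duplicate for 48 h in serum-free induction medium to 8 half-log concentrations up to 100 uM in 0.5% DMSO. CYP1A1 mRNA by qRT-PCR, normalized to ACTB/GAPDH/POLR2A; bidirectional fit versus DMSO.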

Read-out in assay [2]: CFLAR gene, CFLAR (gene 8837)
Description: LTEA_HepaRG_CFLAR: Life Technologies and Expression Analysis (LTEA) Assay for CFLAR gene using HepaRG (AID 2283455). As to conditions: mRNA level, 48 h; actives raise or lower the signal. The procedure, abridged: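 HepaRG, 48 h exposure, 8-pt conc-response (100 uM top, half-log), 0.5% DMSO vehicle, duplicates. CFLAR expression by qRT-PCR; ACTB/GAPDH/POLR2A normalization; gain or loss fit vs DMSO baseline.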

Read-out in assay [3]: Forkhead box O1 (FOXO1), FOXO1 (gene 2308)
The assay is described as follows: LTEA_HepaRG_FOXO1: Life Technologies and Expression Analysis (LTEA) Assay for Forkhead box O1 (FOXO1) using HepaRG (AID 2283456). As to conditions: mRNA level, 48 h; actives raise or lower the signal. The procedure, abridged:
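Readout is FOXO1 transcript level by multiplexed qRT-PCR against three housekeeping genes, curve-fitted in both directions relative to 0.5% DMSO vehicle. Human HepaRG cultures received chemicals for 48 h, up to 100 uM in half-log steps.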

Read-out in assay [4]: growth arrest and DNA damage 45 (GADD45A), GADD45A (gene 1647)
The assay is described as follows: LTEA_HepaRG_GADD45A: Life Technologies and Expression Analysis (LTEA) Assay for growth arrest and DNA damage 45 (GADD45A) using HepaRG (AID 2283458). The settings on record: mRNA level, 48 h; actives raise or lower the signal. The procedure, abridged: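 Differentiated HepaRG cells were exposed in duplicate for 48 h in serum-free induction medium to 8-point half-log concentrations up to 100 uM in 0.5% DMSO. GADD45A mRNA was measured by TaqMan qRT-PCR, normalized to ACTB, GAPDH and POLR2A, with bidirectional fitting versus DMSO.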

Read-out in assay [5]: Forkhead box O3 (FOXO3), FOXO3 (gene 2309)
Description: LTEA_HepaRG_FOXO3: Life Technologies and Expression Analysis (LTEA) Assay for Forkhead box O3 (FOXO3) using HepaRG (AID 2283459). As to conditions: mRNA level, 48 h; actives raise or lower the signal. Summed up:
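HepaRG, 48 h post-dose; 8 conc., half-log from 100 uM, 0.5% DMSO, duplicates; serum-free induction medium. Readout: FOXO3 mRNA, TaqMan qRT-PCR, housekeeping-normalized. Bidirectional curve fit vs DMSO baseline.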

Read-out in assay [6]: growth arrest and DNA damage 45 (GADD45B), GADD45B (gene 4616)
Description: LTEA_HepaRG_GADD45B: Life Technologies and Expression Analysis (LTEA) Assay for growth arrest and DNA damage 45 (GADD45B) using HepaRG (AID 2283461). The settings on record: mRNA level, 48 h; actives raise or lower the signal. The procedure, abridged:
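Differentiated human HepaRG cells in serum-free induction medium exposed 48 h in duplicate to eight concentrations, top 100 uM, half-log steps, 0.5% DMSO. GADD45B mRNA by TaqMan qRT-PCR, normalized to ACTB, GAPDH, POLR2A; bidirectional fit versus DMSO.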

Read-out in assay [7]: ABC Transporter (ABCC3), ABCC3 (gene 8714)
The assay is described as follows: LTEA_HepaRG_ABCC3: Life Technologies and Expression Analysis (LTEA) Assay for ABC Transporter (ABCC3) using HepaRG (AID 2283462). As to conditions: mRNA level, 48 h; actives raise or lower the signal. Summed up: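 Differentiated human HepaRG cells exposed 48 h in serum-free induction medium, 0.5% DMSO vehicle, 8-point half-log series to 100 uM in duplicate. ABCC3 mRNA by qRT-PCR, normalised to ACTB, GAPDH, POLR2A; bidirectional fit vs DMSO.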

Read-out in assay [8]: ABC Transporter (ABCB11), ABCB11 (gene 8647)
Description: LTEA_HepaRG_ABCB11: Life Technologies and Expression Analysis (LTEA) Assay for ABC Transporter (ABCB11) using HepaRG (AID 2283463). The settings on record: mRNA level, 48 h; actives raise or lower the signal. The procedure, abridged:
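ABCB11 transcript levels are read by Fluidigm TaqMan qRT-PCR after 48 h chemical treatment of human HepaRG cells. Concentrations span 100 uM downward in half-log steps with 0.5% DMSO; gain or loss is fitted against DMSO controls.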

Read-out in assay [9]: ABC Transporter (ABCC2), ABCC2 (gene 1244)
Description: LTEA_HepaRG_ABCC2: Life Technologies and Expression Analysis (LTEA) Assay for ABC Transporter (ABCC2) using HepaRG (AID 2283464). The settings on record: mRNA level, 48 h; actives raise or lower the signal. The procedure, abridged: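 Differentiated HepaRG cells in serum-free induction medium exposed 48 h to eight half-log concentrations up to 100 uM, 0.5% DMSO, in duplicate. ABCC2 mRNA measured by qRT-PCR (TaqMan, Fluidigm), normalized to ACTB, GAPDH and POLR2A. Fitted in both directions against DMSO.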

Read-out in assay [10]: Broad substrate specificity ATP-binding cassette transporter ABCG2 (Homo sapiens) (UniProt Q9UNQ0)
The assay is described as follows: LTEA_HepaRG_ABCG2: Life Technologies and Expression Analysis (LTEA) Assay for ABC Transporter (ABCG2) using HepaRG (AID 2283465). The settings on record: mRNA level, 48 h; actives raise or lower the signal. The procedure, abridged: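 Read-out is ABCG2 mRNA induction or loss quantified by qRT-PCR after 48 h chemical treatment of human HepaRG cells, normalized to three housekeeping genes. Concentrations reached 100 uM top in half-log steps; fitting was bidirectional against 0.5% DMSO.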

Read-out in assay [11]: ATP-citrate lyase (ACLY), ACLY (gene 47)
The assay is described as follows: LTEA_HepaRG_ACLY: Life Technologies and Expression Analysis (LTEA) Assay for ATP-citrate lyase (ACLY) using HepaRG (AID 2283466). As to conditions: mRNA level, 48 h; actives raise or lower the signal. Summed up:
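HepaRG, 48 h exposure, 8-pt half-log dilutions (top 100 uM), 0.5% DMSO. Readout: ACLY mRNA, TaqMan qRT-PCR, housekeeping-normalized (ACTB/GAPDH/POLR2A). Bidirectional curve fit vs DMSO.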

Read-out in assay [12]: Peroxisomal acyl-coenzyme A oxidase 1 (ACOX1) gene, ACOX1 (gene 51)
The assay is described as follows: LTEA_HepaRG_ACOX1: Life Technologies and Expression Analysis (LTEA) Assay for Peroxisomal acyl-coenzyme A oxidase 1 (ACOX1) gene using HepaRG (AID 2283467). The settings on record: mRNA level, 48 h; actives raise or lower the signal. Summed up:
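Measured by qRT-PCR against three housekeeping genes: ACOX1 transcript change in human HepaRG cells after 48 h dosing. Concentrations ran up to 100 uM in half-log steps. Curves were fitted bidirectionally relative to 0.5% DMSO.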

Read-out in assay [13]: Alkaline Phosphatase, Placental (ALPP) gene, ALPP (gene 250)
Description: LTEA_HepaRG_ALPP: Life Technologies and Expression Analysis (LTEA) Assay for Alkaline Phosphatase, Placental (ALPP) gene using HepaRG (AID 2283468). As to conditions: mRNA level, 48 h; actives raise or lower the signal. Summed up:
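HepaRG cells plated 48 h, then exposed in duplicate for 48 h in serum-free induction medium to 8-point half-log series from 100 uM in 0.5% DMSO. ALPP mRNA by TaqMan qRT-PCR, normalized to ACTB/GAPDH/POLR2A; bidirectional fit versus DMSO.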

Read-out in assay [14]: Bcl-2 (BAD) gene, BAD (gene 572)
The assay is described as follows: LTEA_HepaRG_BAD: Life Technologies and Expression Analysis (LTEA) Assay for Bcl-2 (BAD) gene using HepaRG (AID 2283469). The settings on record: mRNA level, 48 h; actives raise or lower the signal. Summed up: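 BAD transcript change, measured by qRT-PCR against three housekeeping genes and fitted in both directions relative to 0.5% DMSO, after 48 h chemical treatment of human HepaRG liver cells at concentrations up to 100 uM.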

Read-out in assay [15]: Alpha-fetoprotein (AFP) gene, AFP (gene 174)
The assay is described as follows: LTEA_HepaRG_AFP: Life Technologies and Expression Analysis (LTEA) Assay for Alpha-fetoprotein (AFP) gene using HepaRG (AID 2283472). The settings on record: mRNA level, 48 h; actives raise or lower the signal. The procedure, abridged: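 Human HepaRG cells plated 48 h, then switched to serum-free induction medium and exposed in duplicate for 48 h to 8-point half-log series from 100 uM in 0.5% DMSO. AFP mRNA by qRT-PCR, normalized to ACTB, GAPDH, POLR2A; bidirectional fit versus DMSO.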

Assay [16] in a line: CEETOX_H295R_TESTO: CeeTox H295R High-throughput Steroidogenesis Assay for Testosterone (TESTO) (AID 2283457).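 Further: cells exposed to chemicals for 48 h before medium collection.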 As to conditions: actives raise or lower the signal. Summed up:
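H295R adrenal cells, passage ≤10, exposed to chemicals for 48 h. Testosterone in medium measured by MTBE extraction and HPLC-MS/MS against a 7-point standard curve. Bidirectional fit versus DMSO; MTT viability checked in the same wells.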

Read-out in assay [17]: ABC Transporter (ABCB1), ABCB1 (gene 5243)
Description: LTEA_HepaRG_ABCB1: Life Technologies and Expression Analysis (LTEA) Assay for ABC Transporter (ABCB1) using HepaRG (AID 2283460). As to conditions: mRNA level, 48 h; actives raise or lower the signal. The procedure, abridged: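 Expression of ABCB1 was quantified by qRT-PCR against three housekeeping genes after human HepaRG cultures received test chemicals for 48 hours. Concentrations spanned eight half-log steps topping at 100 uM in 0.5% DMSO; gain or loss of signal was fitted relative to vehicle.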

Read-out in assay [18]: Bcl-2 (BAX) gene, BAX (gene 581)
Description: LTEA_HepaRG_BAX: Life Technologies and Expression Analysis (LTEA) Assay for Bcl-2 (BAX) gene using HepaRG (AID 2283470). As to conditions: mRNA level, 48 h; actives raise or lower the signal. Summed up:
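Differentiated human HepaRG cells, plated 48 h then switched to serum-free induction medium, were exposed 48 h to 8 half-log concentrations up to 100 uM in 0.5% DMSO; BAX mRNA measured by qRT-PCR, normalized to ACTB, GAPDH, POLR2A.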

Read-out in assay [19]: adenosine kinase (ADK) gene, ADK (gene 132)
The assay is described as follows: LTEA_HepaRG_ADK: Life Technologies and Expression Analysis (LTEA) Assay for adenosine kinase (ADK) gene using HepaRG (AID 2283471). As to conditions: mRNA level, 48 h; actives raise or lower the signal. Summed up: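 ADK expression quantified by qRT-PCR, normalised to three housekeeping genes, after 48 h exposure of HepaRG cells to eight concentrations (top 100 uM, half-log steps, duplicate, 0.5% DMSO). Up- or down-regulation fitted relative to vehicle.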

Active and inactive are the calls of the source. How the source made its calls: active means hit-call score of the fitted dose curve at least 0.9, where 1 is the maximum; inactive means score below 0.9.

Results on 5 compounds are retold here after PubChem BioAssay (EPA / NIEHS).

Broadly, the AC50 is the midpoint of the concentration-response curve, whichever way the signal moves.

Chain of Broad substrate specificity ATP-binding cassette transporter ABCG2 (Homo sapiens) (Q9UNQ0 whole entry, looked up): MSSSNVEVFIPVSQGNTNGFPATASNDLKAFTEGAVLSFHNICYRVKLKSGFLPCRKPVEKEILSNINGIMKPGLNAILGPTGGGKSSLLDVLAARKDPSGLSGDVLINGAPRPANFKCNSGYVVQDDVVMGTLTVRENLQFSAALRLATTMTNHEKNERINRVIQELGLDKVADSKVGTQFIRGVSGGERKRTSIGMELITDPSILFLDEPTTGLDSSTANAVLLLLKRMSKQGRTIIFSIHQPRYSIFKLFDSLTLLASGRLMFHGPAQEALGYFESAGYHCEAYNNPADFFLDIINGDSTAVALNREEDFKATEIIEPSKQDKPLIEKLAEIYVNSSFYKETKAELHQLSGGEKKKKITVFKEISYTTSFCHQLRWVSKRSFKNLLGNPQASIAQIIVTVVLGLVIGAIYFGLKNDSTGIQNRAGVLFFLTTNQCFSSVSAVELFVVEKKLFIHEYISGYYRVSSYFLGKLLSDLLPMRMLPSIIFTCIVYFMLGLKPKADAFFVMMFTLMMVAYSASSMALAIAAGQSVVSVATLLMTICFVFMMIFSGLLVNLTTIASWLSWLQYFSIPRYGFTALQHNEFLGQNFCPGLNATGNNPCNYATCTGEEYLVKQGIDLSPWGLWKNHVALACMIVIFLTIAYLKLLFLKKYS

`Clc1ccc(Cl)c(Cl)c1`: the outcome in assay [1], in assay [3], in [5], in [6], in assay [7] and in assay [9] was inactive. For the same compound, the call in assay [10], in [11], in [12] and in assay [14] was inactive. The AC50 in assay [2] is 50 µM (active); in assay [4], 9.92 µM (active); in [8], 50 µM (active); in assay [13], 9.92 µM (active); in assay [15], 50 µM (active).
For the compound `C[C@]12C=CC3=C4CCC(=O)C=C4CC[C@H]3[C@@H]1CC[C@@H]2O`, the compound was classed as inactive in assay [2], in assay [3], in [4], in assay [5], in assay [17] and in [6]. For the same compound, the outcome in assay [7], in assay [9], in assay [10], in assay [11], in assay [14] and in [18] was inactive. Further, the AC50 in assay [16] was 83 µM (active); in [8] it was 27.3 µM (active); in [13] it was 24.4 µM (active); in assay [15], 50 µM (active).
For `COC(=O)c1ccccc1N`, the call in assay [1], in assay [2], in [3], in assay [4], in assay [5] and in [7] was inactive. For the same compound, the call in [8], in assay [9], in [10], in assay [11], in [13] and in assay [14] was inactive. Also, the compound was called inactive in assay [15].
As for `O=[N+]([O-])C(Br)(CO)CO`, the concentration at half-maximal activity (AC50) in assay [1] was 50 µM (active). For the same compound, the compound was called inactive in [2], in assay [3], in assay [4], in assay [5], in [17] and in assay [7]. Moreover, the result in assay [8], in assay [9], in assay [10], in [11], in assay [13] and in assay [14] was inactive. Moreover, the compound was classed as inactive in assay [19] and in assay [15].
For the compound `[As]#[In]`, the compound was called inactive in assay [1], in [2], in assay [3], in assay [4], in [5] and in assay [17]. The compound was called inactive in [7], in assay [8], in assay [9], in [10], in assay [11] and in assay [12]. For the same compound, the compound was classed as inactive in assay [13], in assay [14], in [18], in assay [19] and in [15].
